The source of these data is PubChem BioAssay (Tox21).

Inconclusive results are not listed. Values without a mark were called inactive. The call rests on the fitted dose curve; in most records, active means well fitted inhibition curve with a large enough effect in the signal ratio in the repeat runs (not every such curve was filed as active); inconclusive means weak or mixed curves, or effect the other way; inactive means flat fitted curve, though single readings scatter; the % refers to the signal ratio.
On the % scale 0 is the no-effect control and ±100 the full control effect.

The nature of this assay: cAMP Responsive Elements (CRE) small molecule antagonists, cell-based qHTS assay (AID 1963591). The note with it: CRE-bla HEK293T, beta-lactamase FRET ratio; series mostly up to 92.4 µM; activity change, negative = inhibition: at the top concentration. The text has this:
U.S. Tox21 Program National Center for Advancing Translational Sciences [NCATS] Division of Preclinical Innovation [DPI] U.S. Environmental Protection Agency [EPA] National Institutes of Environmental Health Sciences [NIEHS] National Toxicology Program [NTP] U.S. Food and Drug Administration [FDA] Tox21 Assay Overview: CREB (cyclic-AMP Responsive Element Binding Protein) is a cellular transcription factor. It binds to certain DNA sequences called cAMP Responsive Elements (CRE) and regulates the transcription of the genes. […] This cell line can be used to find agonists/antagonists of the cyclic AMP signaling pathway. The activation of the report gene under culture conditions can be detected by fluorescence intensity. This cell line has been used to screen the Tox21 10K compound library to […].
Tox21 Assay Protocol Summary: CRE-bla Hek 293T cells were suspended in assay medium (DMEM containing 10% dialyzed FBS, 0.1 mM NEAA, 1 mM sodium pyruvate and 25 mM HEPES) and dispensed at 2,000 cells/4 uL /well into 1536-well black wall/clear bottom plates using a Multidrop Combi (ThermoFisher Scientific, Waltham, MA) dispenser. After the assay plates were incubated at 37 C/5% CO2 for 18 hrs, 23 nL of compounds dissolved in DMSO, positive controls or DMSO only was transferred to the assay plate by a pintool workstation (Kalypsys, San Diego, CA), followed by addition of 1 […] uL of 1.25uM NKH477 (0.25 uM as final concentration) in assay medium using a Flying Reagent Dispenser (Aurora Discovery, San Diego, CA). The plates were incubated at 37 C and 5% CO2 for 3 hrs. Then 1 uL of LiveBLAzer B/G FRET substrate (Invitrogen, Carlsbad, CA) was added to each well using Bioraptr Flying Reagent Dispenser (FRD, Aurora Discovery, San Diego, CA). The plates were incubated at room temperature for 2 h.
A general note: Quantitative high-throughput screening tests each substance at several concentrations.
For the compound `FC(F)(F)c1ccc(Cl)cc1Cl`, the “activity change, negative = inhibition” value is 0.744%.
As for `C=CC(C)(O)CCCC(C)CCCC(C)CCCC(C)C` (stereo not given), the figure is -3.17%; as for `O=C(CCCN1CCC(O)(c2ccc(Br)cc2)CC1)c1ccc(F)cc1`, 4.55% [at 42.4 µM].
Turning to `CC(=O)Nc1ccc(S(N)(=O)=O)cc1`, the “activity change, negative = inhibition” value was 4.19%.
The same measure for `COc1cccc([C@H](O)C2CCN(CCc3ccc(F)cc3)CC2)c1OC`: 2.06%.
The same measure for `O=Cc1ccccc1[N+](=O)[O-]`: -11.4%; for `CC(C)OCC1CO1` (stereo not given): -4.98%; for `CCC(C)(C)C(=O)O`: -0.503%.
As for `CC(c1cc(C(C)(C)C)cc(C(C)(C)C)c1O)c1cc(C(C)(C)C)cc(C(C)(C)C)c1O`, the figure is -17.7%.
On to `O=C(O)c1cccc(Cl)n1`, for which the “activity change, negative = inhibition” value is 5.99%.
With `CC1=CC[C@H](C(C)C)C=C1`, the “activity change, negative = inhibition” value is -0.278%.
Consider `CC(C)=CCC1=C(O)c2ccccc2C(=O)C1=O`, for which the “activity change, negative = inhibition” value is -13.8%.
As for `CCCCN(C)C`, the figure is 0.814%.
The same measure for `C[Si]1(C)O[Si](C)(C)O[Si](C)(C)O1`: -14.3%.
As for `OC1CCCc2ccccc21` (stereo not given), the figure is 1.05%; as for `N=c1ccn2c(n1)O[C@H]1[C@H](O)[C@@H](CO)O[C@H]12`, -9.88%; as for `CC(C)(C)C(=O)C(=O)O`, -6.72%.
For the compound `CO/N=C(\C(=O)O)c1csc(NC(=O)CCl)n1`, the “activity change, negative = inhibition” value is 7.52% [at 42.4 µM].
Take `CC(C)NCC(O)c1ccc(NS(C)(=O)=O)cc1` (stereo not given): the “activity change, negative = inhibition” value was -8.96%.
The same measure for `C=CC(OCC)OCC`: -5.47%; for `CCCCCCCC(C)=O`: 1.33%.
With `Cc1ccc2ccccc2n1`, the “activity change, negative = inhibition” value is -8.79%.
As for `Oc1ccccc1C=NCc1ccccc1`, the figure is 3.23% [at 42.4 µM]; as for `Cc1cc(O)ccc1N`, 19.1%; as for `O=C(Nc1ccc(Cl)c(Cl)c1)C1CC1`, 0.974% [at 42.4 µM].
The same measure for `CC(C)=CCC/C(C)=C/COC=O`: 3.56%; for `CC(=O)O[C@H]1C[C@@H]2CC[C@@H]3[C@H](CC[C@@]4(C)[C@H]3C[C@H]([N+]3(C)CCCCC3)[C@@H]4OC(C)=O)[C@@]2(C)C[C@@H]1N1CCCCC1`: -4.72% [at 42.4 µM]; for `NC(=O)NC(=O)Cc1ccccc1`: -2.61% [at 42.4 µM].
As for `CN1CCN(C2Cc3ccccc3Sc3ccc(Cl)cc32)CC1` (stereo not given), the figure is -13.1% [at 42.4 µM]; as for `CC/C=C\CCOC(=O)c1ccccc1`, -2.68%.
For `CN(C)[C@@H]1C(=O)C(C(=O)NCN2CCCC2)=C(O)[C@@]2(O)C(=O)C3=C(O)c4c(O)cccc4[C@@](C)(O)C3C[C@@H]12` (stereo not given in full), the “activity change, negative = inhibition” value is -1.07% [at 42.4 µM].
As for `NS(=O)(=O)c1cc2c(cc1Cl)NC(C(Cl)Cl)NS2(=O)=O` (stereo not given), the figure is -4.39% [at 42.4 µM].
In the case of `NCC1CCC(C(=O)Oc2ccc(CCC(=O)O)cc2)CC1` (stereo not given), the “activity change, negative = inhibition” value is 1.57% [at 42.4 µM].
The same measure for `COc1c(N2CCNC(C)C2)c(F)cc2c(=O)c(C(=O)O)cn(C3CC3)c12` (stereo not given): -0.154% [at 42.4 µM].
The same measure for `O=C(CCCCCCCCc1cccnc1)N1CCC(C=C(c2ccccc2)c2ccccc2)CC1`: 0.909%; for `CC(=O)c1c(C)cc(C(C)(C)C)cc1C`: -2.07%; for `C=COCC(C)C`: 4.97%.
As for `CCCCCCCCCCCCCCCCC(=O)O`, the figure is -6.39% [at 42.4 µM]; as for `Cc1cccc(C)c1NC(=O)c1ccc(N)cc1`, -4.89% [at 42.4 µM].
As to `O=C(CCCN1CCN(c2ccccn2)CC1)c1ccc(F)cc1`, the “activity change, negative = inhibition” value was 3.32% [at 42.4 µM].
